Reference: the OligoGym collection

biological target: GALNT7; assay: pooled miR-30 sensor sort-seq; sequence = guide strand; settings: shRNA

Q: For TTCATTGATTCTGAAAAGCTGA, which sensor-assay potency score (higher = more potent) is on record?
A: Its sensor-assay potency score (higher = more potent) is -0.364.

Q: For TAGACTCTAAGTCCACTTCTAC, which sensor-assay potency score (higher = more potent) is on record?
A: The sensor-assay potency score (higher = more potent) was -0.661.

Q: For ATTGACATCTCTGTCTTCCCTC, which sensor-assay potency score (higher = more potent) is on record?
A: Its sensor-assay potency score (higher = more potent) is 0.3.

Q: For TTAAATTTTAAAAACGTGCAGA, which sensor-assay potency score (higher = more potent) is on record?
A: The sensor-assay potency score (higher = more potent) was -0.271.

Q: For TTTAATTACACTGTGGACTGTT, which sensor-assay potency score (higher = more potent) is on record?
A: Its sensor-assay potency score (higher = more potent) is 0.94.

Q: Which sensor-assay potency score (higher = more potent) does the source give for TTCGTGCTTGAATTAAACCTTC here?
A: Its sensor-assay potency score (higher = more potent) is -0.485.

Q: Which sensor-assay potency score (higher = more potent) does the source give for TTCTTTATTACTGAAATCGTCA here?
A: The sensor-assay potency score (higher = more potent) was -0.232.

Q: How did the sensor-assay potency score (higher = more potent) turn out when TTATTCTTCTAATAGACTCTAA was run?
A: The sensor-assay potency score (higher = more potent) was -0.0226.

Q: Which sensor-assay potency score (higher = more potent) does the source give for TAACTTTTGATCCATCAGCTCC here?
A: Its sensor-assay potency score (higher = more potent) is -0.72.

Q: With TAATCATAACTTTTGATCCATC as the sequence, how does the sensor-assay potency score (higher = more potent) read?
A: The sensor-assay potency score (higher = more potent) was -1.43.

Q: For TTGACATCTCTGTCTTCCCTCA, which sensor-assay potency score (higher = more potent) is on record?
A: The sensor-assay potency score (higher = more potent) was -0.191.

biological target: GALNT9; assay: as above; settings: shRNA

Q: How did the sensor-assay potency score (higher = more potent) turn out when TTTGGACATCTCCACCTCCAGG was run?
A: The sensor-assay potency score (higher = more potent) was -1.41.

Q: With TTTGTCGCTGTCCATGTCCTCC as the sequence, how does the sensor-assay potency score (higher = more potent) read?
A: The sensor-assay potency score (higher = more potent) was -0.772.

Q: How did the sensor-assay potency score (higher = more potent) turn out when TGATGTGTGACTTAGGTCTTGG was run?
A: Its sensor-assay potency score (higher = more potent) is 0.117.
